# Reference: PubChem BioAssay (Tox21)
# Records with an inconclusive call do not appear. Values without a mark were called inactive. Calls of active or inactive are those of the source. The call rests on the fitted dose curve; in most records, active means well fitted inhibition curve with a large enough effect in the signal ratio in the repeat runs (not every such curve was filed as active); inconclusive means weak or mixed curves; inactive means flat fitted curve, though single readings scatter; the % refers to the signal ratio.
# Target: Progesterone receptor (Homo sapiens) (UniProt P06401)
# Assay: qHTS assay to identify small molecule antagonists of the progesterone receptor (PR) signaling pathway (AID 1346795)
# Conditions: PR-UAS-bla HEK293T, beta-lactamase FRET ratio, 16 h; series mostly up to 92.4 µM; activity change, negative = inhibition: at the top concentration
# Excerpt: National Center for Advancing Translational Sciences [NCATS]
# NIH Chemical Genomics Center [NCGC]
# U.S. Environmental Protection Agency [EPA]
# National Institutes of Environmental Health Sciences [NIEHS]
# National Toxicology Program [NTP]
# U.S. Food and Drug Administration [FDA]
# Progesterone receptor (PR), a nuclear hormone receptor, plays an important role in development, metabolic homeostasis and reproduction. […] Endocrine disrupting chemicals (EDCs) and their interactions with steroid hormone receptors like PR causes disruption of normal endocrine function. To identify the compounds that inhibit PR signaling, a PR-UAS-bla GripTite cell line i.e. PR-UAS-bla HEK293T (Invitrogen, Carlsbad, CA, USA) containing a beta-lactamase reporter gene under the control of an Upstream Activator Sequence (UAS) was used to screen Tox21 10K compound library.
# Tox21 Assay Protocol Summary:
# PR-UAS-bla HEK293T cells were dispensed at 3,000 cells/4 uL of assay medium containing 2% charcoal stripped FBS per well into black wall/clear-bottom 1536-well plates using a Multidrop Combi (ThermoFisher Scientific, Waltham, MA) dispenser. After the assay plates were incubated at a 37C and 5% CO2 for 6 hr, 23 nL of compounds dissolved in DMSO, positive controls or DMSO only was transferred to the assay plate by a Pintool station (Kalypsys, San Diego, CA), followed by addition of 1 uL (1nM as final concentration) of Promegestone (R5020) in assay medium using a BioRAPTR FRD (Flying Reagent Dispenser, Aurora Discovery, San Diego, CA). The plates were incubated at 37C and 5% CO2 for 16 hr. Then 1 uL of LiveBLAzer B/G FRET substrate was added using a FRD. After the plates were incubated at room temperature for 2 hours, fluorescence intensity was measured by an Envision plate reader (PerkinElmer, Shelton, CT).
# On the % scale 0 is the no-effect control and ±100 the full control effect; potency means the concentration at half of the fitted maximal effect.
# Chain of Progesterone receptor (Homo sapiens) (P06401 whole entry, looked up): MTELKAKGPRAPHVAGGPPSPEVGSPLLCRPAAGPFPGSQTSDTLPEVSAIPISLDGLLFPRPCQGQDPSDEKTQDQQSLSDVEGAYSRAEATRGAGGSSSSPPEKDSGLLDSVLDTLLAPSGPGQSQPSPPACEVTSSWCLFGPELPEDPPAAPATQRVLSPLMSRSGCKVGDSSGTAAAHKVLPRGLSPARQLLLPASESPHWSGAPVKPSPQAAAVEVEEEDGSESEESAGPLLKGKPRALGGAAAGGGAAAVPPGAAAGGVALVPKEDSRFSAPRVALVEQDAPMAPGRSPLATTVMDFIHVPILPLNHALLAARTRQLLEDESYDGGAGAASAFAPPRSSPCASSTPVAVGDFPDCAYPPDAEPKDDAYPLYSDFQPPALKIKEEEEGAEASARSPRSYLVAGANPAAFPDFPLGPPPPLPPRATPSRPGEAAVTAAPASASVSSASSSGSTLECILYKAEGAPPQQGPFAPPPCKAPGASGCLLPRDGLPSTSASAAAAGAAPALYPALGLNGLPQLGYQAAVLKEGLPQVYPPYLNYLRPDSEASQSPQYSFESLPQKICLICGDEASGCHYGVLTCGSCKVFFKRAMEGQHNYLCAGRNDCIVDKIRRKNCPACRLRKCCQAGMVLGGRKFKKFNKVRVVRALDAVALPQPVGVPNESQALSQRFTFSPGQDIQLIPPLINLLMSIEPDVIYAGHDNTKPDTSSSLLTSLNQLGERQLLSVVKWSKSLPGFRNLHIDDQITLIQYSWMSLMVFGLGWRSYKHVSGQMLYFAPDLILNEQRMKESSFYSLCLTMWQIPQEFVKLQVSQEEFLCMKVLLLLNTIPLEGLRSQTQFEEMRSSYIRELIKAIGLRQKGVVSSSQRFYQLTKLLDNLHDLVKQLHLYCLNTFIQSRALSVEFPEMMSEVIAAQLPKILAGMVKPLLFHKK
Structure (SMILES),"activity change, negative = inhibition",Potency
CC1=C(O)C(=O)OC1C (stereo not given),9.39%,
CCOc1ccccc1N,-9.85%,
CCOC(=O)[C@H](CCc1ccccc1)N[C@@H](C)C(=O)N1Cc2cc(OC)c(OC)cc2C[C@H]1C(=O)O,7.06% [at 42.5 µM],
C=CC1CO1 (stereo not given),10.2%,
CCC(=O)O[C@]1(C(=O)SCF)[C@H](C)C[C@H]2[C@@H]3C[C@H](F)C4=CC(=O)C=C[C@]4(C)[C@@]3(F)[C@@H](O)C[C@@]21C,17% [at 42.5 µM],
C[C@]12C(=O)OC(=O)[C@H]1[C@H]1C=C[C@@H]2C1,-1.51%,
CCCCCCCOC(=O)CCC,9.96%,
CCN(O)CC,11.4%,
Cc1ccsc1C(=CCCN1CCC[C@@H](C(=O)O)C1)c1sccc1C,6.8% [at 42.5 µM],
CS(=O)(=O)c1ccc([C@@H](O)[C@@H](CF)NC(=O)C(Cl)Cl)cc1,5.94% [at 42.5 µM],
CC1=C(CC(=O)O)c2cc(F)ccc2/C1=C\c1ccc(S(C)(=O)=O)cc1,-6.99% [at 42.5 µM],
CC(C)C1=CC2=CC[C@@H]3[C@](C)(CCC[C@@]3(C)C(=O)O)[C@H]2CC1,-23.2%,
CC1(C)O[C@@H]2C[C@H]3[C@@H]4CCC5=CC(=O)CC[C@]5(C)[C@@]4(F)[C@@H](O)C[C@]3(C)[C@]2(C(=O)CCl)O1,7.85% [at 42.5 µM],
CCCCc1ccc2nc(NC(=O)OC)[nH]c2c1,,4.22 µM (active)
CN(CC1(C)CCCO1)S(=O)(=O)c1ccc(Cl)c(S(N)(=O)=O)c1 (stereo not given),1.02% [at 42.5 µM],
CCCCCCCCCCCCCCCCOP(=O)([O-])OCC[N+](C)(C)C,-8.76% [at 42.5 µM],
CC1=NN(c2cc(Cl)c(S(=O)(=O)O)cc2Cl)C(=O)C1N=Nc1ccc(S(=O)(=O)O)cc1 (stereo not given),7.78%,
CC(C)C(=O)OC/C=C/c1ccccc1,-2.1%,
O=c1[nH]c(=O)n([C@H]2C[C@H](O)[C@@H](CO)O2)cc1C(F)(F)F,-23.7% [at 42.5 µM],
Cc1ccc(C)c(N)c1,1.94%,

Structure (SMILES),"activity change, negative = inhibition",Potency
O=[N+]([O-])c1nccn1CO[C@@H](CO)[C@H](O)CO,1.38% [at 42.5 µM],
CNCCC(Oc1ccccc1OC)c1ccccc1 (stereo not given),-0.289% [at 42.5 µM],
CCOC(=O)C1CC(=O)C(=C(O)C2CC2)C(=O)C1 (stereo not given),10.1%,
O=c1oc2c(O)c(O)cc3c(=O)oc4c(O)c(O)cc1c4c23,7.58% [at 18.9 µM],
CCOC(=O)c1cc(=O)c2c(OCC(COc3cccc4oc(C(=O)OCC)cc(=O)c34)OC(=O)[C@@H](N)CCCCN)cccc2o1,2.27% [at 42.5 µM],
CC(C)S,4.36%,
CCN(CC)C(=O)N(CC)CC,7.43%,
FC(F)(F)C(Cl)(Cl)Cl,-2.39%,
CCOc1ccc2nc(N)sc2c1,,60.6 µM (active)
CC1(C)S[C@@H]2[C@H](NC(=O)C(C(=O)O)c3ccccc3)C(=O)N2[C@H]1C(=O)O (stereo not given in full),2.48% [at 42.5 µM],
NCCCN1CCN(CCCN)CC1,1.72%,
C=CCCCCCCCCO,0.305%,
CCN(CC)CC1CCCCN1CC(=O)N1c2ccccc2C(=O)Nc2cccnc21 (stereo not given),-17.7% [at 42.5 µM],
C=CC(C)(O)CC/C=C(\C)CCC=C(C)C (stereo not given),0.14%,
CCCN(CCC)C(=O)C(CCC(=O)O)NC(=O)c1ccccc1 (stereo not given),3.05% [at 42.5 µM],
Cc1c[nH]c(=S)[nH]c1=O,-5.11%,
CC/C=C\CCOC(=O)CCCCC,7.93%,
CN(C)CC[C@@H](c1ccc(Cl)cc1)c1ccccn1,-1.17% [at 42.5 µM],
COc1ccccc1OCC(O)COC(N)=O (stereo not given),0.984% [at 42.5 µM],
COc1cc2c(cc1N)oc1ccccc12,,44.2 µM (active)
